Assay outcomes deposited in PubChem by National Center for Advancing Translational Sciences (NCATS).
TSG101-PTAP inh – blocks PTAP/TSG101 interaction to inhibit HIV-1 budding | Fluorescence polarization, FITC-PTAP peptide / Tsg101 binding | Potency, µM (top dose mostly 115 µM), for the others: at the top dose activity change, negative = inhibition, most hits filed as inhibitors | 340,000 tested, under 10 active; active = well fitted inhibition curve with a large enough effect in the main read-out, with a control signal flat, not every such curve was filed as active; inconclusive = small, poorly fitted or top-dose-only effect, or effect the other way, or a change in a side signal; inactive = no such curve, though single readings can be large or run the other way; also: % of control where 0% means no effect
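Compounds were pin-transferred onto Tsg101 binding domain (10 uM final) in HEPES pH 7.5 buffer, then FITC-PTAP peptide was added at 50 nM final. After 20 min at RT, polarization reported peptide displacement across a qHTS concentration series.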
12-LOX inh – blocks human arachidonate 12S-lipoxygenase; P18054; purified 12hLO, xylenol orange hydroperoxide absorbance; Potency, µM (series often up to 108 µM), without a hit: at the top dose activity change, negative = inhibition, hits mostly inhibitors; hit rate 1.1% among 580,000; also: % is scaled to controls: 0 for no effect and ±100 for the full control effect
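Hydroperoxide product was detected by ferrous iron/xylenol orange as the 573 to 405 nm absorbance ratio. Arachidonic acid at 40 uM (final) was turned over for 30 min at room temperature by 150 nM human 12hLO, pH 7.0 Hepes buffer, after 15 min compound preincubation.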
Eya2 inh – inhibitors of human Eya2 phosphatase activity; recombinant Eya2, OMFP fluorescence dephosphorylation (OMFP is methylfluorescein phosphate); Potency, µM (top dose mostly 76.9 µM), for inactives: at the highest dose activity, negative = inhibition, actives largely listed as inhibitors; hit rate 0.006% among 330,000; AID 488837; also: % is scaled to controls: 0 for no effect and ±100 for the full control effect
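Eya2 (0.2 uM) preincubated 10 min at ambient with compound, then OMFP substrate added at 50 uM; 10 min reaction in 50 mM HEPES pH 7.5, 50 mM NaCl, 5 uM MgCl2, 0.05% BSA, 1 mM DTT. Fluorescence read at Ex 485/Em 525 nm.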
USP2a inh – USP2a (human) protease inhibition; O75604; USP2 core, Ub-CHOP2 coupled fluorogenic reporter, 485/531; Potency, µM (series often up to 38.3 µM), without a hit: at the top dose activity change, negative = inhibition, actives largely listed as inhibitors; hit rate 0.01% among 330,000; AID 463254;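 also: plate controls were DMSO wells for no effect and full inhibition by NEM control for full effect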
Target sequence (O75604 whole entry, looked up): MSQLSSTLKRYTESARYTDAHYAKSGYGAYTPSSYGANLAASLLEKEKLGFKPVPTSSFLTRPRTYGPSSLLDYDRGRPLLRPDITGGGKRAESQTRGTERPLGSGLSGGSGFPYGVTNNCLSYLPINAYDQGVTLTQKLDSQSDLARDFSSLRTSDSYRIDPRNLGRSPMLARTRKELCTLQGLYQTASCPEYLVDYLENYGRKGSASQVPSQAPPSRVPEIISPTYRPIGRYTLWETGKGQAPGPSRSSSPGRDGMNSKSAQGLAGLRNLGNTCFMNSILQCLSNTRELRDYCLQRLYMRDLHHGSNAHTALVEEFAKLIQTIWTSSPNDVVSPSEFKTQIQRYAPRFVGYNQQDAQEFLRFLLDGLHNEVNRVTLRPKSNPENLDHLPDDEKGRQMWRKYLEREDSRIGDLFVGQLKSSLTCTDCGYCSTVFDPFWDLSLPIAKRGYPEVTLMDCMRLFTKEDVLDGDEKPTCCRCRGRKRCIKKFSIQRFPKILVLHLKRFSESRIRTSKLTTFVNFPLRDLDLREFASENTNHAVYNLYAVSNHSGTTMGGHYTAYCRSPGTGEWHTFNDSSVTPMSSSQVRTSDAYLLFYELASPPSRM
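Deubiquitinase activity read as fluorescence (485/531 nm) after Ub-CHOP2 cleavage activates the enterokinase reporter on its substrate; USP2 core 10nM, Ub-CHOP2 and substrate 25nM each, 30min compound preincubation then 60min RT; data normalized to NEM, curves fitted.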
Starred values were filed as active, the others as inactive; ? = inconclusive; . = no result shown; ! = not active in a repeat; [ ] = dose if it differs, or a comment. Hits are enriched below; roughly 1.1% of the tested compounds scored in any of these assays. Unless noted, calls follow the shape of the dose curve; as a rule, active = well fitted curve in the direction sought with a large enough effect; inconclusive = small, poorly fitted or top-dose-only effect, or another doubt; inactive = no such curve, though single readings can be large; an effect the other way counts as inactive or inconclusive. Potency is read from the fitted curve at half-maximal effect.

SMILES	TSG101-PTAP inh	12-LOX inh	Eya2 inh	USP2a inh
CCn1nc(C)c(C(C)NCc2cccc(OC)c2OCCN2CCOCC2)c1C (stereo unspecified)	.	1%	.	.
Cc1cc(C)c(S(=O)(=O)Nc2ccc(-c3ccc(N4CCC(C)CC4)nn3)cc2)cc1C	.	-9%	.	.
CN(C)c1ccc2ncccc2c1	.	5µM*	.	.
CC(=O)NC(CC(=O)N(CC(F)(F)F)C1CC1)c1cccs1 (stereo unspecified)	.	0%	.	.
Clc1ccccc1-c1nc2ccccc2[nH]1	-1%	194%	-8%	3%
CN(C)c1ccc(-c2nc3ccc(Cl)cn3c2Nc2ccc3c(c2)OCCO3)cc1	.	5.6µM*	.	.
O=C(O)/C(=C\c1cccc(F)c1)c1ccc(S(=O)(=O)N2CCCCC2)s1	-4%	-25%	-4%	0%
S=c1[nH]nc(-c2ccccc2)n1/N=C/C=C/c1ccco1	-5%	40µM*	6%	2%
CS(=O)(=O)Nc1ccc(-c2csc(NC3CC3)n2)cc1	.	10µM*	.	.
COc1cc(C(=O)NC2CCCc3c2[nH]c2ccccc32)cc(OC)c1OC (stereo unspecified)	.	35µM*	.	.
NC(=O)Cc1csc(NC(=O)CCc2ncc(-c3ccccc3Cl)o2)n1	.	-4%	.	.
COc1ccc(Br)cc1C1CC(=O)N2CN(Cc3ccccc3)CSC2=C1C#N (stereo unspecified)	-2%	?	23%	-11%
Cc1cccc(C)c1NC(=S)NCCSc1ccc(Cl)cc1	-1%	?	-18%	3%
O=c1cc(C(F)(F)F)[nH]c(=S)[nH]1	.	0.79µM*	.	.
Cc1cc(C)c(C(=O)/C=C/c2ccccc2)cc1C	.	-6%	.	.
O=C1ON=C(c2ccccc2)/C1=C/c1ccc(-c2ccccc2[N+](=O)[O-])o1	-2%	4µM*	3%	-1%
Cc1[nH]c2ccccc2c1C(c1ccc(O)cc1)c1c(C)[nH]c2ccccc12	.	14µM*	.	.
Cn1cc(C(=O)NCCc2noc(-c3ccncc3)n2)cn1	.	22%	.	.
Cc1ccc(NC(=S)NC(=O)C2CCCCC2)c(Br)c1	0%	32µM*	-1%	3%
COc1ncccc1-c1cnc2n[nH]c(-c3ccccc3)c2n1	.	34%[176 µM]	.	.
Cc1ccc(C(=O)N/C(=C\c2ccc(Br)cc2)c2nc(=S)[nH][nH]2)cc1	-9%	16µM*	1%	0%
CCN1CCN(CCOc2ccc3c(=O)c(-c4ccc(Cl)cc4)coc3c2)CC1	.	18µM*	.	.
CCCOC(=O)/C(=C\C=C\c1ccco1)NC(=O)c1ccccc1	-7%	35µM*	13%	-6%
CN1CCN(Cc2c(O)ccc3cc(Br)ccc23)CC1	0%	5.6µM*	-4%	1%
CCCC/C=C/C=C\C=O	.	-2%[176 µM]	.	.
SMILES	TSG101-PTAP inh	12-LOX inh	Eya2 inh	USP2a inh
O=C(Nc1ccccc1)O[C@@H]1CO[C@H]2[C@@H]1OC[C@@H]2NC(=S)Nc1ccccc1	.	71µM*	.	.
CC1Cc2cc(S(=O)(=O)NCCC(=O)N(C)Cc3ccco3)ccc2N1C(=O)C1CC1 (stereo unspecified)	.	16%	.	.
Cc1cccc(C)c1-n1nnnc1C1(C)CCC(=O)N1c1ccc(N2CCOCC2)cc1 (stereo unspecified)	.	11µM*	.	.
O=C(O)c1ccc(NC(=S)NC(=O)c2cccc(COc3ccccc3)c2)cc1	-6%	7.9µM*	-10%	3%
COc1cccc(CN2CC3(CCN(C)C3)c3cc(C(=O)NC4CCCCC4)ccc32)c1 (stereo unspecified)	.	31%[176 µM]	.	.
COc1ccc(OCC2(C)COc3ccc(C(=O)Nc4ccc(OC)nc4)cc3N2)cc1 (stereo unspecified)	.	8%[176 µM]	.	.
Cn1cc(S(=O)(=O)N2CCC(C(=O)Nc3cccc(F)c3)CC2)cc1C(N)=O	.	0%	.	.
NC(=O)CSc1oc(-c2ccco2)nc1S(=O)(=O)c1ccc(Cl)cc1	-2%	28µM*	0%	2%
CCc1c(C)sc(NC(=O)C2CC3CCC2C3)c1C#N (stereo unspecified)	.	16µM*	.	.
COc1ccccc1CNCc1cc(OC)c(OC)cc1OC	-1%	?	11%	1%
O=C(OCC12CC3CC(CC(C3)C1)C2)c1cc([N+](=O)[O-])cc([N+](=O)[O-])c1	.	9%	.	.
C/C(=N\NC(=S)NCc1ccccc1)c1ccc2ccccc2c1	-1%	45µM*	2%	-4%
COC(=O)/C=C/c1ccccc1	.	0%[176 µM]	.	.
Cc1ccccc1N=Nc1c(C)[nH]n(C(N)=S)c1=O	-2%	?	-15%	-1%
CCCCN	.	3%	.	.
Cc1ccc(-c2cc(C(=O)N3CCOCC3)c3ccccc3n2)o1	-6%	?	5%	2%
COc1ccc(CNc2ncc(-c3ccccc3)n2C)c2ccccc12	-4%	10µM*	2%	-1%
COCCSc1ccccc1C(=O)Nc1ccc2c(c1)OCCO2	2%	?	-16%	5%
CNC(=O)[C@@H](c1ccccc1F)N1CCC[C@H]1C(=O)NC1CC1	.	25µM*	.	.
CCOc1ccc(SC(C(N)=O)c2ccccc2)cc1 (stereo unspecified)	.	-5%	.	.
Cc1ccc(Cn2c(/C=C/c3ccco3)nc3ccccc32)cc1	-4%	16µM*	-19%	0%
Brc1ccc(-c2noc(Cc3cccs3)n2)o1	.	25µM*	.	.
CN(C)S(=O)(=O)c1cccc(NC(=S)N/N=C/c2cc(Br)ccc2O)c1	-8%	28µM*	-12%	-2%
CC(=O)Nc1cc2c(=O)n(Cc3ccccc3)c(C)nc2cc1N1CCOCC1	-2%	14µM*	-7%	1%
O=C(NCc1cccs1)c1csc(N2CCN(c3ccccc3F)CC2)n1	.	37%	.	.
Cc1nc2cc(N3CCCCC3)c(NC(=O)c3cccnc3)cc2c(=O)n1Cc1ccccc1	-3%	-12%	-5%	-15%
Cc1ccnc(NC(c2ccccc2F)c2ccc3cccnc3c2O)c1 (stereo unspecified)	.	22µM*	.	.
O=C(CC1C(=O)NCCN1C(=O)Nc1ccc(Cl)cc1)Nc1ccc(F)cc1 (stereo unspecified)	-7%	40µM*	7%	2%
CN1CCCN(C(=O)c2ccc(Cl)cc2)c2ccccc21	.	32µM*	.	.
O=C(NC(=S)Nc1ccccn1)c1ccc(-c2ccccc2)cc1	-7%	32µM*	-7%	1%
